# PubChem BioAssay (EPA / NIEHS)
# The source made the active and inactive calls. The calls were made as follows: active = hit-call score of the fitted dose curve at least 0.9, where 1 is the maximum; inactive = score below 0.9. *1 amine or outer side, *2 acyl side, *3 side chain or, on linkers, in order; H or OH if unused. Where a SMILES comes first, the peptide text is derived from it. Bridges are numbered along the chain shown (N, C = ends). Roman numbers before positions name the chains, in order. [ ]: non-standard residue; d: D form. Actinocin(9to1) = Cc1c2oc3c(C)ccc(C(=O)[*:1])c3nc-2c(C(=O)[*:2])c(N)c1=O; NMeV = CN[C@H](C(=O)O)C(C)C; Sar = CNCC(=O)O
# Test: CCTE_Deisenroth_DEVTOX-GLR_legacy_CellCount: (Legacy) Viability Assessment in CCTE's DevTox GLR-Endo Assay, Deisenroth Lab (AID 2284331)
# Conditions: actives raise or lower the signal
# Description: CCTE_Deisenroth_DEVTOX-GLR_legacy assay is a cell-based, multiplex-readout assay that uses RUES2-GLR, a human pluripotent cell line, with measurements taken at 48 hours after chemical dosing in a 384-well microplateCCTE_Deisenroth_DEVTOX-GLR_legacy_CellCount is one of 4 assay components calculated from the CCTE_Deisenroth_DEVTOX-GLR_legacy assay that measures an increase in cell count. It is designed to make measurements of nuclei count, a form of cell viability, as detected with optical fluorescence microscopy by Perkin Elmer Harmony nuclei detection algorithm. The assay endpoints were analyzed with bidirectional fitting relative to 0.2% DMSO control in the DEVTOX-GLR assay.Data from the assay component CCTE_Deisenroth_DEVTOX-GLR_legacy_CellCount was analyzed into 1 assay endpoint. This assay endpoint, CCTE_Deisenroth_DEVTOX-GLR_legacy_CellCount, was analyzed with bidirectional fitting relative to DMSO as the negative control and baseline activity. Using nuclei counting, gain or loss-of-signal activity can be used to understand changes in cell viability. Furthermore, this assay endpoint can be referred to as a primary readout, because this assay has produced multiple assay endpoints where this one serves as a measure of cytotoxicity. To generalize the intended target to other relatable targets, this assay endpoint is annotated to the cell cycle intended target family, where the subfamily is cytotoxicity.
# All assay protocols are aligned to the DevTox GLR-Endo assay workflow. Cells are seeded into 384-well microplates for 24 hours prior to initiating differentiation in defined media for a total duration of 48 hours. A total of two chemical exposures are administered in 24-hour intervals during the 48-hour differentiation period. At the assay termination point, cells are fixed and stained with a fluorescent dye demarcating the nucleus. High-content imaging is used to acquire brightfield and fluorescent channel images across 5 fields per well. Cell identification and mean biomarker fluorescence intensities are calculated with image analysis software to determine the total cell counts for viability assessment and the biomarker expression frequency for each lineage-dependent assay. A typical experimental design tests a 10-point concentration series (1 nM - 200 uM) for 28 compounds in single technical replicate. Assay plate controls include non-differentiated pluripotent cells (baseline control), lineage-specific differentiated cells (differentiation control), and DMSO solvent exposed differentiated cells (solvent control). Experiments typically comprise a minimum of four experimental replicates (n=4).
row,Compound,AC50
1,COc1cc2c(Nc3ccc(Br)cc3F)ncnc2cc1OCC1CCN(C)CC1,4.51 µM (active)
2,Cc1nc2sccn2c(=O)c1CCN1CCC(=C(c2ccc(F)cc2)c2ccc(F)cc2)CC1,9.28 µM (active)
3,Cc1ccc(NC(=O)c2ccc(CN3CCN(C)CC3)cc2)cc1Nc1nccc(-c2cccnc2)n1,15.9 µM (active)
4,CCN(CC)CCNC(=O)c1c(C)[nH]c(/C=C2\C(=O)Nc3ccc(F)cc32)c1C,1.63 µM (active)
5,COc1cc2ncnc(Nc3ccc(F)c(Cl)c3)c2cc1OCCCN1CCOCC1,6.58 µM (active)
6,CCCCCN=C(N)N/N=C/c1c[nH]c2ccc(OC)cc12,5.09 µM (active)
7,Cc1nc(Nc2ncc(C(=O)Nc3c(C)cccc3Cl)s2)cc(N2CCN(CCO)CC2)n1,0.0582 µM (active)
8,O=C(c1ccc(F)cc1)C1CCN(CCn2c(=O)[nH]c3ccccc3c2=O)CC1,58.8 µM (active)
9,CNC(=O)c1cc(Oc2ccc(NC(=O)Nc3ccc(Cl)c(C(F)(F)F)c3)cc2)ccn1,1.11 µM (active)
10,Nc1cccc2c1CN(C1CCC(=O)NC1=O)C2=O (centres undefined),0.132 µM (active)
11,O=C1Cc2cc(CCN3CCN(c4nsc5ccccc45)CC3)c(Cl)cc2N1,3.31 µM (active)
12,O=c1[nH]c(=O)n([C@H]2C[C@H](O)[C@@H](CO)O2)cc1Br,10.2 µM (active)
13,CN1CCN2c3ccccc3Cc3ccccc3C2C1 (centres undefined),36.5 µM (active)
14,"Cc1c2oc3c(C)ccc(C(=O)N[C@@H]4C(=O)N[C@H](C(C)C)C(=O)N5CCC[C@H]5C(=O)N(C)CC(=O)N(C)[C@@H](C(C)C)C(=O)O[C@@H]4C)c3nc-2c(C(=O)N[C@@H]2C(=O)N[C@H](C(C)C)C(=O)N3CCC[C@H]3C(=O)N(C)CC(=O)N(C)[C@@H](C(C)C)C(=O)O[C@@H]2C)c(N)c1=O (I: T[dV]P[Sar][NMeV] / II: T[dV]P[Sar][NMeV]; ester I:1-I:C, II:1-II:C; linker I:N-II:N via Actinocin(9to1))",0.000297 µM (active)
